The nature of test [1]: compound effects on lung adenocarcinoma cell viability – A549, calcein-AM fluorescence, 48 h, basal, profiling panel (AID 1162). To be noted: higher = more signal.
Test [2] can be described thus: compound effects on differentiated 3T3-L1 adipocyte viability – cell-based, 3T3-L1 adipocytes, calcein-AM fluorescence, 48 h, basal, profiling panel (AID 1163). To be noted: 3T3-L1 adipocytes viability, higher = more signal.
Test [3] in a line: compound effects on hepatocellular carcinoma cell viability – HepG2, calcein-AM fluorescence, 48 h, basal, profiling panel (AID 1164). Particulars: higher = more signal.
Test [4] is described as follows: compound effects on multiple myeloma cell viability – MM1S, calcein-AM fluorescence, 48 h, basal, profiling panel (AID 1165).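 Also: viability of MM1S multiple myeloma cells under basal unstimulated conditions.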 Particulars: higher = more signal.
Test [5] in a line: calcein-AM signal in unstimulated myeloma cells – cell-based, calcein-AM fluorescence, 48 h, PK04 Diversity Set, profiling panel (AID 1166).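 Also: cells grown under basal conditions without added stimulus.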 Particulars: RPMI8226 myeloma viability, higher = more signal.
The nature of test [6]: JC-1 mitochondrial signal, unstimulated HepG2 cells – cell-based, JC-1 fluorescence, 24 h, 100 nL compound, profiling panel (AID 1167). To be noted: HepG2 mitochondrial potential, higher = more signal.
The nature of test [7]: JC-1 mitochondrial signal, unstimulated adipocytes – cell-based, JC-1 fluorescence, 3T3-L1 adipocytes, 24 h, 100 nL compound, profiling panel (AID 1168). To be noted: JC-1 mitochondrial fluorescence, higher = more signal, called active from +8 up or from −8 down.
Test [8] can be described thus: JC-1 mitochondrial signal, unstimulated myeloma cells – cell-based, JC-1 fluorescence, RPMI8226, 24 h, 100 nL compound, profiling panel (AID 1169). Particulars: JC-1 mitochondrial potential fluorescence, higher = more signal.
Test [9] in a line: JC-1 mitochondrial signal, unstimulated MM1S myeloma – cell-based, JC-1 fluorescence, 24 h, 100 nL compound, profiling panel (AID 1170). Particulars: MM1S mitochondrial potential, higher = more signal.
A short description of test [10]: resazurin metabolic signal in A549 cells – cell-based, resazurin fluorescence, 24 h, PK04 Diversity Set, profiling panel (AID 1171). Particulars: A549 viability, higher = more signal, called active from +8 up or from −8 down. (Resazurin is reduced to fluorescent resorufin, in cell work by metabolically active cells.)

Active and inactive are the calls of the source.
Also: test concentration not given here.

For `CCCC[C@@H]1C[C@H]1[C@@H](NC(=O)c1ccco1)c1ccccc1`, the z-score is -2.22 in test [1]; -0.252 in [2]; -2.22 in test [3]; -3.27 in [4]; -4.74 in test [5]; -3.6 in [6]. Besides, the z-score in [7] is -1.27 (inactive); in test [8] it was -0.759; in test [9], -2.24; in test [10], 2.55 (inactive).
In the case of `O=C1OCCC/C=C\[C@H]2OC34C=CCN(Cn5nnc6ccccc65)C(=O)[C@H]3N(CCCO)C(=O)[C@@H]4C12` (stereo not given in full), the z-score in test [1] was -0.745; in test [2], 0.737; in [3] it was -0.395; in [4], 1.25; in test [5] it was -0.284; in test [6], -0.313. In addition, the z-score in [7] is 1.16 (inactive); in test [8], -0.0773; in test [9] it was -0.73; in test [10], 0.651 (inactive).
For the molecule `CCOC(=O)N1C(c2ccc(OCCCO)cc2)=NC(C(=O)OC)N1C(=O)OCC` (stereo not given), the z-score in test [1] was -0.481; in [2], 0.69; in test [3] it was 0.21; in [4], 0.487; in [5], 0.732; in test [6], -0.231. Further, the z-score in test [7] is 0.68 (inactive); in test [8], -1.24; in test [9], 0.0773; in [10], 0.352 (inactive).
Take `COCCOC(=O)N1C(=O)[C@@]2(c3cc(C#CCC(C(=O)OC)C(=O)OC)ccc31)[C@H](c1ccc(OCCO)cc1)N1[C@H](c3ccccc3)[C@H](c3ccccc3)OC(=O)[C@H]1[C@@H]2C(=O)NC[C@H](O)c1ccccc1`: the z-score was 0.185 in test [1]; 0.102 in test [2]; 1.56 in [3]; 0.446 in test [4]; -2.01 in test [5]; 0.177 in test [6]. Besides, the z-score was 1.39 (inactive) in test [7], -0.749 in test [8], -1.61 in [9] and 0.0076 (inactive) in test [10].
On to `C=C(C(=O)CC[C@@H](OC(C)=O)c1ccc(OCCO)cc1)C(C)C`, for which the z-score in test [1] was -0.382; in [2], -0.0315; in [3], 0.185; in test [4] it was -1.06; in test [5], 0.16; in [6] it was -0.637. Also, the z-score in test [7] was -0.191 (inactive); in test [8], 0.0885; in test [9], 0.109; in test [10], -0.222 (inactive).
In the case of `CC(C)C(O)C1C=CC2C(=O)N(C)C(=O)C2N1N1CCCCC1` (stereo not given), the z-score in test [1] was 0.553; in [2], -0.0255; in [3], -0.306; in test [4], -0.602; in test [5], -1.34; in test [6] it was -0.778. The z-score in test [7] is -0.307 (inactive); in test [8], 0.643; in [9] it was -0.189; in test [10] it was -0.153 (inactive).
In the case of `C=C(C(=O)CC[C@@H](OC(=O)c1cccnc1)c1ccc(CO)o1)C(C)C`, the z-score is -0.628 in [1]; 0.153 in test [2]; -0.545 in test [3]; -1.06 in [4]; -0.56 in [5]; -1.3 in [6]. The z-score in test [7] is 0.0907 (inactive); in test [8] it was 0.283; in test [9] it was 0.48; in test [10] it was -0.297 (inactive).
`C=CCN1C(=O)[C@@]2(O[C@@H](CCO)[C@H]([Si](C)(C)c3ccc(OC)cc3)[C@H]2C)c2cc(NC(C)=O)ccc21`: the z-score in test [1] was 0.103; in test [2], -0.213; in test [3], -0.411; in test [4], -1.36; in test [5] it was -1.56; in test [6] it was -0.96. The z-score in [7] was -0.296 (inactive); in [8] it was -0.484; in test [9], -0.722; in test [10] it was -1.17 (inactive).
For `CN1C(=O)C2C=CC(C(O)C(c3ccccc3)c3ccccc3)N(Nc3ccccc3)C2C1=O` (stereo not given), the z-score in [1] was 0.322; in test [2], -0.648; in test [3] it was -0.0678; in [4], -1.34; in [5] it was -1.07; in test [6] it was -1.66. Further, the z-score is -0.981 (inactive) in test [7], 0.212 in test [8], -0.179 in [9] and 0.46 (inactive) in test [10].
With `CN(C)CCCC[C@@H]1NC(=O)[C@@H]2C[C@H](C(=O)NCCCCCN)[C@H](c3ccc(O)cc3)N2C1=O`, the z-score in test [1] is 0.635; in test [2] it was 0.177; in test [3], -0.0772; in test [4], 0.189; in [5], -0.115; in [6] it was 1.25. Besides, the z-score is 0.665 (inactive) in [7], -0.286 in test [8], -0.592 in test [9] and -0.475 (inactive) in test [10].
For `C=C(C(=O)CC[C@@H](OC(=O)c1cccnc1)c1ccc(OCCO)cc1)C(C)C`, the z-score is -1.9 in test [1]; -1.63 in test [2]; -3.17 in [3]; -3.39 in [4]; -1.9 in [5]; -0.959 in test [6]. Besides, the z-score was -0.0274 (inactive) in [7], -0.304 in test [8], -1.41 in test [9] and -1.34 (inactive) in [10].
For the molecule `Cc1ccc(S[C@]2(C(=O)NCCN3CCOCC3)CC(=O)N(C3CCCCC3)[C@@H]2c2ccc(CO)cc2)cc1`, the z-score in test [1] was 2.25; in test [2] it was 0.486; in test [3] it was 0.555; in test [4], 0.309; in [5], -0.65; in test [6], -0.0786. Besides, the z-score was -0.281 (inactive) in test [7], 0.698 in test [8], 0.485 in [9] and 1.51 (inactive) in test [10].
For the molecule `CCN(CC)c1ccc(N2CC=CC34O[C@@H]5/C=C\CCCOC(=O)C5[C@H]3C(=O)N(CCCO)[C@@H]4C2=O)cc1` (stereo not given in full), the z-score in [1] is -0.13; in test [2], 0.275; in [3], 0.616; in test [4], 0.794; in [5] it was -0.0911; in test [6] it was 0.472. Moreover, the z-score is -0.546 (inactive) in test [7], -0.0632 in [8], 0.918 in test [9] and 0.876 (inactive) in test [10].
In the case of `CCOC(=O)C[C@H]1[C@H](OC(=O)c2ccc(C(=O)c3ccccc3)cc2)[C@@H](NC(=O)c2ccc3ccccc3n2)c2cc(OCCCO)ccc2N1C(=O)c1ccc2ccccc2n1`, the z-score in test [1] was 0.602; in test [2], -0.402; in test [3], 0.674; in [4], -0.367; in test [5], -0.0521; in [6], 1.24. For the same molecule, the z-score in test [7] is 1.63 (inactive); in [8], -0.0794; in [9], 0.215; in test [10] it was 1.04 (inactive).

These data come from PubChem BioAssay.
